From PMC7862700, “An all-to-all approach to the identification of sequence-specific readers for epigenetic DNA modifications on cytosine” come the findings set out here.

What all share (experiment): DAPPL (digital affinity profiling via proximity ligation, sequencing); 10 mM Tris-HCl pH 7.5, 50 mM NaCl, 1 mM DTT, 4% glycerol, room temperature, 30 min; GST-TFs on glutathione beads, 16-mer random dsDNA library, 0.1% formaldehyde crosslink after washing; high values mean tight binding
Details in all cases: protein: recombinant; tags: N-terminal GST; dsDNA, one strand shown

Assay [1] concerns the target T1, ELK1 (Homo sapiens, UniProt P19419 1-428).
T1 sequence: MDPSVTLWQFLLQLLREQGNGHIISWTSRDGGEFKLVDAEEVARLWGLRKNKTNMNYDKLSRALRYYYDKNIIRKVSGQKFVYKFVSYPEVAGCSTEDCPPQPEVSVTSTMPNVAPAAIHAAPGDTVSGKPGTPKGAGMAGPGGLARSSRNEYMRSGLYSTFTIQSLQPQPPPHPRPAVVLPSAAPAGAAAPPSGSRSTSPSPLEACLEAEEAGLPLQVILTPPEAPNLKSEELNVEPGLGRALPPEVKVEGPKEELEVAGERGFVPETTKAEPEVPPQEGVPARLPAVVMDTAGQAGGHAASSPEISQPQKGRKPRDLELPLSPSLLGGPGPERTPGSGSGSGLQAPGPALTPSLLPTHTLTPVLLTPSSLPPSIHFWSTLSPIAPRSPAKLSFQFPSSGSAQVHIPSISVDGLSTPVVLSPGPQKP
The method in brief: (§1)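 GST fusions of human transcription factors were expressed in yeast and captured with glutathione beads. Once given DNA barcodes and pooled alongside a tag-only sample, they were incubated for 30 min at room temperature with 200 nmole of a random double-stranded 16-mer DNA library in Tris/NaCl/DTT/glycerol buffer, then washed, crosslinked (0.1% formaldehyde), proximity-ligated, PCR-amplified and sequenced on an Illumina NextSeq500. The binding signal of each hexamer is its read frequency for a factor divided by its frequency for the tag-only sample.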

Assay [2] concerns the target T2, GABPA (Homo sapiens, UniProt Q06546 1-454).
T2 sequence: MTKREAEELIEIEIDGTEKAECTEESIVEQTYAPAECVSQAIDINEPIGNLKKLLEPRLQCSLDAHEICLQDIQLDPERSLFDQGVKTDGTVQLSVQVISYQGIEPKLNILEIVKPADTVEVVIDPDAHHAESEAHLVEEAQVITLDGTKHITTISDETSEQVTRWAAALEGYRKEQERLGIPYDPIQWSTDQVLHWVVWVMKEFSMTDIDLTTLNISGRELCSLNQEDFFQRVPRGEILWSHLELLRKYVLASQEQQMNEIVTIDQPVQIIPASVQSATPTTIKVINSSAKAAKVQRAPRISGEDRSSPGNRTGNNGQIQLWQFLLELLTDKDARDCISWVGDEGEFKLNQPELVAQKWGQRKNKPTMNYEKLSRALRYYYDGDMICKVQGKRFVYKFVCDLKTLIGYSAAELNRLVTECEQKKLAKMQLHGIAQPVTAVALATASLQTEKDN
The method in brief:
as §1

For assay [3], the target named is T3, ERG (Homo sapiens, UniProt P11308 1-479).
T3 sequence: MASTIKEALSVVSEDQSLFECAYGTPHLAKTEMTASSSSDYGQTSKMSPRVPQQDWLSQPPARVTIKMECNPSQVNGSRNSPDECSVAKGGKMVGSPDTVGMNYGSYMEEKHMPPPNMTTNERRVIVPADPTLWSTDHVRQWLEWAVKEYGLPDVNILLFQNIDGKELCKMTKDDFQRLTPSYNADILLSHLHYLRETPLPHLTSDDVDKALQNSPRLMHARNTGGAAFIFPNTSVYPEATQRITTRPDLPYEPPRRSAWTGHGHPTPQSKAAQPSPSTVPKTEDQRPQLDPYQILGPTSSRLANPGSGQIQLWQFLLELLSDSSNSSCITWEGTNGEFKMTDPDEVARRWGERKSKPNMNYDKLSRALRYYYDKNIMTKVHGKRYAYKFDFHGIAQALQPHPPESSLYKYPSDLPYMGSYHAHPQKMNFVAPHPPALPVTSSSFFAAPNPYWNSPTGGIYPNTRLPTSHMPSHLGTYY
The essentials: as §1

Assay [4] addresses ELF1 (Homo sapiens, UniProt P32519 1-619). The method in brief: as §1
The target of assay [5] is T4, EHF (Homo sapiens, UniProt Q9NZC4 1-300).
T4 sequence: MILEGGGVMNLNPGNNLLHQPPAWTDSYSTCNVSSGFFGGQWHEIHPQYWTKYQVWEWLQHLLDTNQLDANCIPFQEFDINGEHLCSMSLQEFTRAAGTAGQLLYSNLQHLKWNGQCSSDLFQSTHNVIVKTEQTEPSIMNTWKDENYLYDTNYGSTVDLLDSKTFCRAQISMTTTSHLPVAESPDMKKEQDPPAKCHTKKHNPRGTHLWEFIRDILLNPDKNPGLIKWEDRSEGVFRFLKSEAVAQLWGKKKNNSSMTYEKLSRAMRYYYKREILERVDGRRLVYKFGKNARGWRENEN
The method in brief: as §1

Assay [6] concerns the target SPIB (Homo sapiens, UniProt Q01892 1-262). The essentials:
as §1

Assay [7] concerns the target T5, FEV (Homo sapiens, UniProt Q99581 1-238).
T5 sequence: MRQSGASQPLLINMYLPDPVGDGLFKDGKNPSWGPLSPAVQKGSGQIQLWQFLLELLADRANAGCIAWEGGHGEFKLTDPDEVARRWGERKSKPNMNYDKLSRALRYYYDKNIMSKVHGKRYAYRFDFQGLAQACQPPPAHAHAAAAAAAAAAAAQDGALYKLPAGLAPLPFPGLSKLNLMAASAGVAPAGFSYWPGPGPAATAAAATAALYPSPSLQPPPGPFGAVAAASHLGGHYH
The method in brief:
as §1

Assay [8] has as its target ETV5 (Homo sapiens, UniProt P41161 1-510). The method in brief:
as §1

For assay [9], the target named is ELF4 (Homo sapiens, UniProt Q99607 1-663). The method in brief: as §1
In assay [10] the target is T6, ELK4 (Homo sapiens, UniProt P28324-2 1-405).
T6 sequence: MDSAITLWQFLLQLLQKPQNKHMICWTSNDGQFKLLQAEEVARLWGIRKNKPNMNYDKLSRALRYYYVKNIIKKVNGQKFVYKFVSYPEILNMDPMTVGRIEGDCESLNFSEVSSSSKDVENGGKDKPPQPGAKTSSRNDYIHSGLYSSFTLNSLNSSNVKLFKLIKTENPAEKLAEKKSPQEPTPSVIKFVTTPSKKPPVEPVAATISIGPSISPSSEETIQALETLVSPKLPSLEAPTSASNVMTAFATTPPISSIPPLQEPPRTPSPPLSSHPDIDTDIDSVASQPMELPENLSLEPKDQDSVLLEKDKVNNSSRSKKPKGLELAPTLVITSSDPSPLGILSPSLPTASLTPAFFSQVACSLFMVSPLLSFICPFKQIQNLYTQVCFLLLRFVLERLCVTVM
The method in brief: as §1

In assay [11] the target is T7, ELF3 (Homo sapiens, UniProt P78545 1-371).
T7 sequence: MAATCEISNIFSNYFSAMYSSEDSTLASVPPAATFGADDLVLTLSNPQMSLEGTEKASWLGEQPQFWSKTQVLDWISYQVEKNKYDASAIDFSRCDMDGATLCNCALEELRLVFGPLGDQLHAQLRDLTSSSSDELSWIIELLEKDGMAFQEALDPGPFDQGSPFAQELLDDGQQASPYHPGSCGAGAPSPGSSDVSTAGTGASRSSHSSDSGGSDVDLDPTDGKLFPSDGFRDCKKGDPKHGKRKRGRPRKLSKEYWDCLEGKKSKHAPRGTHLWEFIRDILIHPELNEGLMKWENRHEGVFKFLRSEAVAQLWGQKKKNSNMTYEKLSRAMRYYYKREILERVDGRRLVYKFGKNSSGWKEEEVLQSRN
The method in brief: as §1

Assay [12] deals with ETV1 (Homo sapiens, UniProt P50549 1-477). The essentials: as §1
In assay [13] the target is T8, ERF (Homo sapiens, UniProt P50548 1-548).
T8 sequence: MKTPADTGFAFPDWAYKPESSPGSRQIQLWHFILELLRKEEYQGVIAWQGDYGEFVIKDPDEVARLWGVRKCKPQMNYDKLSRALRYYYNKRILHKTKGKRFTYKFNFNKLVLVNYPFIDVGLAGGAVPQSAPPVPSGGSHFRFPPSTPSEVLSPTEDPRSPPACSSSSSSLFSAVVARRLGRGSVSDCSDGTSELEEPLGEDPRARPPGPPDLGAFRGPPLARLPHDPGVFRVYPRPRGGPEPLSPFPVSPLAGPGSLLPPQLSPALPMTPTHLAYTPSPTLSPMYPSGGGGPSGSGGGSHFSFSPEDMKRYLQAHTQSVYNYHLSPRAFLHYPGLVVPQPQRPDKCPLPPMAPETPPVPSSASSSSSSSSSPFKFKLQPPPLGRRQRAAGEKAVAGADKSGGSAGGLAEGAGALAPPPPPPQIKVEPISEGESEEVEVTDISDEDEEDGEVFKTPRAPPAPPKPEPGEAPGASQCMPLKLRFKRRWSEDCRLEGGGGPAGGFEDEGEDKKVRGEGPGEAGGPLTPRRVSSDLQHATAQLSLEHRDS
The method in brief:
as §1

The target in assay [14] is T9, ETV3L (Homo sapiens, UniProt Q6ZN32 1-361).
T9 sequence: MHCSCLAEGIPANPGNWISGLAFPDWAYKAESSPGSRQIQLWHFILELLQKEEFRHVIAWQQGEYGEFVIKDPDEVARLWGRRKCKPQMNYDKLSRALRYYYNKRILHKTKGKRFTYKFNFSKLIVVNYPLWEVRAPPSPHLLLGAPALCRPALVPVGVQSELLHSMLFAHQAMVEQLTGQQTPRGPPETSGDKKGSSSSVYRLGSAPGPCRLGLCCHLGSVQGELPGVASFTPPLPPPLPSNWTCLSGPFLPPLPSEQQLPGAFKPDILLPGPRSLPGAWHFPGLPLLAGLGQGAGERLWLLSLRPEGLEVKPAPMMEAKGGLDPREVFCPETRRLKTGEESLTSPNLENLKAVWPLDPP
The essentials:
as §1

The target of assay [15] is T10, ETS2 (Homo sapiens, UniProt P15036 1-469).
T10 sequence: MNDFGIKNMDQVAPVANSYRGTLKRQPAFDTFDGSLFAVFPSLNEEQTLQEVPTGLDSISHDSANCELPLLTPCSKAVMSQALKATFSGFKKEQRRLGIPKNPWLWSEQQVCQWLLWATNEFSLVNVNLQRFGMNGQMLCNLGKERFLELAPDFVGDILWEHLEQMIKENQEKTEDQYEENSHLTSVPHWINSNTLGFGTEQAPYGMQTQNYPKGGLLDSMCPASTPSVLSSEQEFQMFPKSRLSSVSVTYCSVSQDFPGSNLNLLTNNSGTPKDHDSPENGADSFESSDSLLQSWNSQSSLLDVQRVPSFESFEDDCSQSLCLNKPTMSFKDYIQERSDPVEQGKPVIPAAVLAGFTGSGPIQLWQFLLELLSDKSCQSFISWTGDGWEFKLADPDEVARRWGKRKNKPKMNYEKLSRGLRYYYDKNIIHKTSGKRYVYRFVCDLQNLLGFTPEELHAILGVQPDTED
The essentials:
as §1

For assay [16], the target named is T11, SPDEF (Homo sapiens, UniProt O95238 1-335).
T11 sequence: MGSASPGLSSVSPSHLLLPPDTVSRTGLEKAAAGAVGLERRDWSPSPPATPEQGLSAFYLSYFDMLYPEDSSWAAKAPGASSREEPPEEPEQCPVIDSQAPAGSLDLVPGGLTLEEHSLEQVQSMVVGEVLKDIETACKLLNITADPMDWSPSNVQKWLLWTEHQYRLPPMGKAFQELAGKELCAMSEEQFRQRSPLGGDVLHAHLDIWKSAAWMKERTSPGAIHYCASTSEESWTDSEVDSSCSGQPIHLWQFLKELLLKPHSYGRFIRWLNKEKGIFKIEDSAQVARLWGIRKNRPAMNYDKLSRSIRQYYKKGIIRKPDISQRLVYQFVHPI
The essentials: as §1

Assay [17] concerns the target T12, ETV3 (Homo sapiens, UniProt P41162-2 1-143).
T12 sequence: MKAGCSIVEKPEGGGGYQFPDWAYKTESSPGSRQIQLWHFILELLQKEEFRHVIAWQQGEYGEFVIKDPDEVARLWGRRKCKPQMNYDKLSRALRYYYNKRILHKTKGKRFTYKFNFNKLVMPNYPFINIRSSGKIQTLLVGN
The essentials:
as §1

The target of assay [18] is ETV6 (Homo sapiens, UniProt P41212 1-452). The essentials: as §1
Chain of ETV6 (P41212 whole entry): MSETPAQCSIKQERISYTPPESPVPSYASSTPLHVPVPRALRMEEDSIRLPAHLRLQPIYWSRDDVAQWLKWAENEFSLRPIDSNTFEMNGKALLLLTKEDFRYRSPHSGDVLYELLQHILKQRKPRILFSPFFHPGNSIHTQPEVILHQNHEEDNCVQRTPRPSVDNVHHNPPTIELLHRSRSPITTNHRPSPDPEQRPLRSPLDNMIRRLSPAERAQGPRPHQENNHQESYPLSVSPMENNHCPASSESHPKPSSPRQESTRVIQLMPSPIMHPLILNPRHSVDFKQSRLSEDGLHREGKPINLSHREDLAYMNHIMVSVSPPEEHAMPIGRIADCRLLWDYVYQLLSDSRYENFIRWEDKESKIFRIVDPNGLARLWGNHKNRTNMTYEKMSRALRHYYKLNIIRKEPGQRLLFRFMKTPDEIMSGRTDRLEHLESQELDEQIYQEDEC

Chain of ELF4 (Q99607 whole entry): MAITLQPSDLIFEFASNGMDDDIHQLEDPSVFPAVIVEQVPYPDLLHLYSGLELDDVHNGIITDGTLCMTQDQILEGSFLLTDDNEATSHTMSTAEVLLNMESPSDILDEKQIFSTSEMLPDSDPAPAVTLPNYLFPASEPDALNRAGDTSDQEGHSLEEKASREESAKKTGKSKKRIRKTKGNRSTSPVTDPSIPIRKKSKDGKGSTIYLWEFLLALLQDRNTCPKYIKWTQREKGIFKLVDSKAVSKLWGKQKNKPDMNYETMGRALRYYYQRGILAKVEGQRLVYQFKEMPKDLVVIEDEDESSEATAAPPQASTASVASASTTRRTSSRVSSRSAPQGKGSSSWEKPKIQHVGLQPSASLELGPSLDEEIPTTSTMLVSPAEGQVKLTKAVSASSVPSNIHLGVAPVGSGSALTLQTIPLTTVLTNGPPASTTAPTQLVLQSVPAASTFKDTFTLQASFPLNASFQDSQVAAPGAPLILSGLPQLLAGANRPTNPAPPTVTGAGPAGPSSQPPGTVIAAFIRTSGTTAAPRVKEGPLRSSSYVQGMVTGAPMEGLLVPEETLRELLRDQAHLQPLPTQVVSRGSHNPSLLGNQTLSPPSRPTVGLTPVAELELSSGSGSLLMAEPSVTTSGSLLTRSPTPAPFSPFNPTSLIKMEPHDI
Chain of ETV1 (P50549 whole entry): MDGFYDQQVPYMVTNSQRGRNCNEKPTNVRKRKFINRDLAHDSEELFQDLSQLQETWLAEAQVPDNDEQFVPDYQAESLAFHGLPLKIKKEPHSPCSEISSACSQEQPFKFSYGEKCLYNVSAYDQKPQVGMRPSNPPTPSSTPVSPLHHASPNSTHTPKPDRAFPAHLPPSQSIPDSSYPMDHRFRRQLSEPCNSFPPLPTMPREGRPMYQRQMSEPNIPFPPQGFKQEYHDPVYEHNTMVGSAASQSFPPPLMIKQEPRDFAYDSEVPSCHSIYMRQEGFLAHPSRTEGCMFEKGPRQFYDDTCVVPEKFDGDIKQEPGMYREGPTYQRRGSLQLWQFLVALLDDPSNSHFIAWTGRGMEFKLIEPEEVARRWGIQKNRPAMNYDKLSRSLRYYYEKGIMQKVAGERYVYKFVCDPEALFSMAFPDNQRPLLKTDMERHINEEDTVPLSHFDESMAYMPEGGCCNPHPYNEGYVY
Chain of SPIB (Q01892 whole entry): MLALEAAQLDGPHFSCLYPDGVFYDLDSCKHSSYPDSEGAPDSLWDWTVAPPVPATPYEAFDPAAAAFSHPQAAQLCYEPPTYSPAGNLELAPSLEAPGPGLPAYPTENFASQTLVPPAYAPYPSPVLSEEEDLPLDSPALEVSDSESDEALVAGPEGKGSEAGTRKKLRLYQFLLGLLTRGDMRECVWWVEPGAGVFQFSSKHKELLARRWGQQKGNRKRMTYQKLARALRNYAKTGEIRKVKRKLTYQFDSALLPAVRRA
Chain of ELF1 (P32519 whole entry): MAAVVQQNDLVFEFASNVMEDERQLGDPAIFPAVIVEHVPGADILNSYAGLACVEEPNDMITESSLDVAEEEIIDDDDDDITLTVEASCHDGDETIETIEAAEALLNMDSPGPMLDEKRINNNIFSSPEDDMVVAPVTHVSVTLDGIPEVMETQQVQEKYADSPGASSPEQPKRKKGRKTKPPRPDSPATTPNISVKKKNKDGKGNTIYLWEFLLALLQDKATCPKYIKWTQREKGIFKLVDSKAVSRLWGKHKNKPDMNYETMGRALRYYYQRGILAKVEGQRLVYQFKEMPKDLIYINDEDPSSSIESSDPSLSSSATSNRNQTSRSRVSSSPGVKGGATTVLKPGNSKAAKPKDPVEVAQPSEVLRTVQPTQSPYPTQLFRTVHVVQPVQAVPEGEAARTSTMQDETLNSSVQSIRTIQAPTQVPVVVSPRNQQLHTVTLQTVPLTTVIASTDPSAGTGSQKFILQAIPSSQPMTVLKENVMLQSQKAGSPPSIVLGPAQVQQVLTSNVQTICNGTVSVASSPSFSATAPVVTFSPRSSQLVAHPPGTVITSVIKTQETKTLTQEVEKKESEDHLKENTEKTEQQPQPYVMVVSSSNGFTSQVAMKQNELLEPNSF
Chain of ETV5 (P41161 whole entry): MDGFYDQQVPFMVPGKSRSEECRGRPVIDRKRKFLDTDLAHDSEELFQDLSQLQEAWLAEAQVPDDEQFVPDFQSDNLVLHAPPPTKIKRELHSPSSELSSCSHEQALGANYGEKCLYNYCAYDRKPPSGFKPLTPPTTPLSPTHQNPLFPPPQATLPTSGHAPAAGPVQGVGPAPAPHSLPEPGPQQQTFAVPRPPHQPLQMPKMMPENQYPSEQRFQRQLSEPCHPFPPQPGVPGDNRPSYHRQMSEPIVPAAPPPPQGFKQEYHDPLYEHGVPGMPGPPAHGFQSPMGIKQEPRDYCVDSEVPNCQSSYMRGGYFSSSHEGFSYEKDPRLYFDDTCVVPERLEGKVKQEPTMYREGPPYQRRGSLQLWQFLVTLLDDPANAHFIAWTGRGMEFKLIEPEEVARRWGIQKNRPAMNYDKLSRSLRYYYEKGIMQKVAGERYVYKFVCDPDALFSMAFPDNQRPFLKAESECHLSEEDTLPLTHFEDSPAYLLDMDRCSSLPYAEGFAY

With CACCGG, the binding signal in assay [1] is 1.16 fold enrichment (6-mer frequency, TF over GST control); in assay [2], 1.04 fold enrichment (6-mer frequency, TF over GST control); in assay [3], 1.27 fold enrichment (6-mer frequency, TF over GST control); in assay [4], 1.09 fold enrichment (6-mer frequency, TF over GST control); in assay [5], 1.13 fold enrichment (6-mer frequency, TF over GST control); in assay [6], 1.16 fold enrichment (6-mer frequency, TF over GST control). The binding signal in [7] is 1.75 fold enrichment (6-mer frequency, TF over GST control); in assay [8], 1.21 fold enrichment (6-mer frequency, TF over GST control); in [9], 1.16 fold enrichment (6-mer frequency, TF over GST control); in assay [10], 1.05 fold enrichment (6-mer frequency, TF over GST control); in assay [11], 1.17 fold enrichment (6-mer frequency, TF over GST control); in assay [12] it was 1.21 fold enrichment (6-mer frequency, TF over GST control). The binding signal in assay [13] was 1.08 fold enrichment (6-mer frequency, TF over GST control); in [14], 1.14 fold enrichment (6-mer frequency, TF over GST control); in assay [15], 1.17 fold enrichment (6-mer frequency, TF over GST control); in [16], 1.08 fold enrichment (6-mer frequency, TF over GST control); in assay [17], 1.14 fold enrichment (6-mer frequency, TF over GST control); in assay [18], 1.09 fold enrichment (6-mer frequency, TF over GST control).
